The results in this text go back to PubChem BioAssay (EPA / NIEHS).

Calls of active or inactive are those of the source. Rule for the calls: active = hit-call score of the fitted dose curve at least 0.9, where 1 is the maximum; inactive = score below 0.9.

For orientation: AC50 means the midpoint of the concentration-response curve, whichever way the signal moves.

The experiment in a line: ATG_VDRE_CIS: Attagene CIS-FACTORIAL HepG2 Assay for human Vitamin D Receptor Element (VDRE) (AID 2282968). The following applies: HepG2 VDRE cis-reporter transcription, actives raise or lower the signal. As to the method:
ATG_CIS is a cell-based, multiplexed-readout assay that uses HepG2, a human liver cell line, with measurements taken at 24 hours after chemical dosing in a 24-well plate.ATG_VDRE_CIS is one of 52 assay component(s) measured or calculated from the ATG_CIS assay. It is designed to make measurements of mRNA induction, a form of inducible reporter, as detected with fluorescence intensity signals by Reverse transcription polymerase chain reaction (RT-PCR) and Capillary electrophoresis technology.Data from the assay component ATG_VDRE_CIS was analyzed into 1 assay endpoint. This assay endpoint, ATG_VDRE_CIS, was analyzed with bidirectional fitting relative to DMSO as the negative control and baseline of activity. Using a type of inducible reporter, measures of mRNA for gain or loss-of-signal activity can be used to understand the reporter gene at the transcription factor-level as they relate to the gene VDR. Furthermore, this assay endpoint can be referred to as a primary readout, because this assay has produced multiple assay endpoints where this one serves a reporter gene function. To generalize the intended target to other relatable targets, this assay endpoint is annotated to the nuclear receptor intended target family, where the subfamily is non-steroidal.
Human liver HepG2 cells are transiently transfected with multiple reporter transcription units (MRTUs) in 6-well plates using FuGene 6 reagent (Roche; 3 ml FuGene/1 mg DNA). The MRTU constructs are regulated by a cis-regulating element (promoter). […] A major difference between the CIS and TRANS system is that in CIS activities of endogenous TFs are measured, whereas the TRANS assay evaluates changes in activities of exogenous, chimeric NR-Gal4 proteins. […] At the end of 24 hour incubation, total RNA was isolated using TriZol reagent (Invitrogen). The isolated RNA is then reverse-transcribed using oligo(dT) primer and Mo-MLV reverse transcriptase (Invitrogen) with DNAse I (Ambion) treatment for 30 min. The one-tenth of the produced cDNA was amplified by PCR using Taq DNA polymerase (Invitrogen) and two reporter sequence-specific primers. The PCR products were fluorescently labeled by primer extension with 6-arboxyfluorescein (6-FAM) 5'-labeled reporter sequence-specific primer (2 min at 95 C, 20 s at 68 C and 10 min at 72 C) and these products were digested with 5U of HpaI (New England Biolabs) for 2h at 37 C. The fragments were purified using Qiaquick PCR columns (Qiagen), analyzed on an ABI 3130xL genetic analyzer (Applied Biosystems) with peak positions identified by using a set of X-rhodamine (ROX)-labeled MapMarker1000 molecular weight standards (BioVentures). The raw capillary electrophoresis data was processed using Attagraph software (Attagene).
Take `O=C1Nc2ccccc2C1(c1ccc(O)cc1)c1ccc(O)cc1`: the half-maximal activity concentration (AC50) was 17.8 µM (active). For `FC(F)(F)C(=NOCC1OCCO1)c1ccc(Cl)cc1`, the outcome was inactive. Turning to `Nc1ccc(-c2ccc(F)cc2)cc1`, the call was inactive. As for `CC1=NC(C)OC1C` (stereo not given), the concentration at half-maximal activity (AC50) was 9.63 µM (active). For the molecule `C=C(C)C(=O)OCCOc1ccccc1`, the call was inactive. In the case of `C=C(C)[C@@H]1CCC2=CCC[C@@H](C)[C@]2(C)C1`, the outcome was inactive. In the case of `CCOCC(=O)O`, the molecule was classed as inactive. Consider `CCOc1nc(F)cc2nc(S(=O)(=O)Nc3c(Cl)cccc3C(=O)OC)nn12`, for which the concentration at half-maximal activity (AC50) was 16.6 µM (active).

As for `Cn1c([N+](=O)[O-])cnc1COC(N)=O`, the molecule was classed as inactive. On to `CCCOC(=O)CCCCC(=O)OCCC`, for which the molecule was classed as inactive. For the molecule `O=C(O)CC(C(=O)O)C(CC(=O)O)C(=O)O` (stereo not given), the outcome was inactive.

As to `C=C[C@](C)(O)CC[C@@H]1[C@@]2(C)CCCC(C)(C)[C@@H]2CC[C@@]1(C)O`, the result was inactive. Turning to `CC(C)COC(=O)C=Cc1ccccc1`, the call was inactive. For `CCC(=O)Oc1ccc(/C(CC)=C(\CC)c2ccc(OC(=O)CC)cc2)cc1`, the AC50 was 4.32 µM (active). In the case of `Nc1ncn([C@@H]2O[C@H](CO)[C@@H](O)[C@H]2O)c(=O)n1`, the result was inactive. Take `Cc1cc(C)c(C)c(C)c1`: the outcome was inactive. For the molecule `C1=CCCC1`, the call was inactive. For the molecule `O=C(O)c1ccccc1Nc1cccc(C(F)(F)F)c1`, the AC50 was 44.5 µM (active). On the same count and under the same terms, with `O=C1c2ccccc2C(=O)C1c1nc2ccccc2c(Br)c1O` the figure was 17.2 µM (active); with `COc1ccc(C(Cl)=C(c2ccc(OC)cc2)c2ccc(OC)cc2)cc1`, 4.46 µM (active). Regarding `CCCCCCC1(C)CCC(=O)O1` (stereo not given), the molecule was classed as inactive. Take `O=C1CCCC(=O)O1`: the result was inactive. Consider `C=CC(=O)NC(C)(C)CS(=O)(=O)O`, for which the call was inactive. On to `Cc1ccc([N+](=O)[O-])cc1S(=O)(=O)O`, for which the outcome was inactive. Consider `Nc1ccc(N=Nc2ccccc2)c(N)n1`, for which the half-maximal activity concentration (AC50) was 68.9 µM (active).

As for `C=CC(C)(CCC=C(C)C)OC(=O)CC(C)C` (stereo not given), the molecule was classed as inactive. Turning to `CC(C)(C)c1ccc(OC(=O)c2ccccc2O)cc1`, the outcome was inactive.

With `CC/C=C\CCOC(=O)CCCCC`, the molecule was classed as inactive.

In the case of `OC1CCCC1`, the molecule was classed as inactive. With `CCCCCCCCCCOS(=O)(=O)O`, the outcome was inactive. For `NCCCN1CCN(CCCN)CC1`, the molecule was classed as inactive. In the case of `C=CC(=O)OCC(Br)CBr` (stereo not given), the AC50 was 26.3 µM (active).

On to `Cc1cccc(N)n1`, for which the result was inactive. With `CCCCC(CC)CCC(CC(C)C)OS(=O)(=O)O` (stereo not given), the result was inactive. As to `NC(=O)N=NC(N)=O`, the molecule was called inactive. In the case of `CN(C)c1ccc(C(=N)c2ccc(N(C)C)cc2)cc1`, the AC50 is 1.29 µM (active). As to `CCCCC/C=C\CCC=O`, the outcome was inactive. Regarding `CC(=O)OC(C)C`, the outcome was inactive.

In the case of `CC(C)C(=O)C(C)C`, the AC50 is 55.2 µM (active). Turning to `O=C(O)C(c1ccc(Cl)cc1)c1ccc(Cl)cc1`, the molecule was called inactive.
